Inconclusive results are not listed. The source made the active and inactive calls. Unless noted, calls follow the shape of the dose curve; as a rule, active = well fitted curve in the direction sought with a large enough effect in the repeat runs; inconclusive = weak or mixed curves; inactive = no such curve, though single readings can be large; an effect the other way counts as inactive or inconclusive.
How the values were obtained:
[1] = qHTS assay to identify aromatase inhibitors - cell viability counter screen (AID 743084);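 also: cells stimulated with testosterone during compound exposure; nearly all actives have a fitted effect of over 55% in size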
[2] = qHTS assay to identify small molecule that activate the aryl hydrocarbon receptor (AhR) signaling pathway - cell viability counter screen (AID 743086);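 also: HepG2 liver cells carrying the AhR DRE luciferase reporter; series mostly up to about 70 µM; nearly all actives have a fitted effect of over 45% in size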
How it was run: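 HepG2-AhR-luc (HG2L7.5c1) cells, 4000/well, treated 24 h at 37 C with compound; viability measured as CellTiter-Fluor fluorescence after 30 min in the same wells as the luciferase read.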

[3] = target: Peroxisome proliferator-activated receptor gamma (Homo sapiens) (UniProt P37231); assay: qHTS assay to identify small molecule agonists of the peroxisome proliferator-activated receptor gamma (PPARg) signaling pathway (AID 743094; active = well fitted activation curve with a large enough effect in the signal ratio in the repeat runs, not every such curve was filed as active; the % refers to the signal ratio)
How it was run: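 Fluorescence-based beta-lactamase readout in HEK293H PPARg UAS-bla cells after 17 h compound exposure (37C) and 1 h B/G FRET substrate incubation at room temperature.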

[4] = target: Peroxisome proliferator-activated receptor gamma (Homo sapiens) (UniProt P37231); assay: qHTS assay to identify small molecule antagonists of the peroxisome proliferator-activated receptor gamma (PPARg) signaling pathway (AID 743191; calls by dose curve; also: series mostly up to about 63 µM; nearly all actives have a fitted effect of over 30% in size)
How it was run: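 GeneBLAzer PPARg UAS-bla HEK293H cells, 5 h post-plating, exposed to compounds 17 h at 37C. LiveBLAzer B/G FRET substrate added for 1 h at room temperature; beta-lactamase reporter read by fluorescence intensity.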

[5] = qHTS assay for small molecule agonists of the antioxidant response element (ARE) signaling pathway (AID 743202; active = well fitted activation curve with a large enough effect in the signal ratio in the repeat runs, not every such curve was filed as active; the % refers to the signal ratio)
How it was run: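 HepG2 ARE-bla reporter line, 2,000 cells/well; 5 h preincubation 37 C/5% CO2; compound (DMSO) 16 h 37 C; B/G FRET substrate 2 h RT; fluorescence intensity.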

[6] = qHTS assay for small molecule agonists of the antioxidant response element (ARE) signaling pathway - cell viability counter screen (AID 743203; calls by dose curve; also: nearly all actives have a fitted effect of over 55% in size)
How it was run: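 Parallel cytotoxicity read-out for the ARE-bla screen: HepG2 reporter cells, 16 hrs with compounds, then CellTiter-Glo luminescence.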

[7] = qHTS assay for small molecule activators of the heat shock response signaling pathway - cell viability counter screen (AID 743209); also: nearly all actives have a fitted effect of over 50% in size
How it was run: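 To flag cytotoxic compounds, HSE-bla HeLa cells plated at 1500 cells/well were dosed for 5 h at 37 C, followed by the reporter FRET read and then CellTiter-Glo, with luminescence recorded 30 min after reagent addition.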

[8] = qHTS assay for small molecule activators of the heat shock response signaling pathway (AID 743210; active = well fitted activation curve with a large enough effect in the signal ratio in the repeat runs, with a control signal flat, not every such curve was filed as active; the % refers to the signal ratio;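 also: HeLa cells with beta-lactamase reporter driven by heat shock elements; series mostly up to about 63 µM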)
How it was run: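 Beta-lactamase reporter read-out: FRET substrate fluorescence after 2.5 h at RT, following 5 h compound treatment at 37 C of HeLa cells carrying HSE-driven bla reporter; quantitative HTS format.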

[9] = qHTS assay to identify small molecule agonists of the peroxisome proliferator-activated receptor delta (PPARd) signaling pathway - cell viability counter screen (AID 743211); also: nearly all actives have a fitted effect of over 55% in size
How it was run: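 Luminescent ATP viability assay (CellTiter-Glo, 30 min RT) in UAS-bla HEK293H cells carrying the PPAR delta reporter construct, 3000 cells/well, after a 17 h compound treatment at 37 C.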

[10] = target: Peroxisome proliferator-activated receptor delta (Homo sapiens) (UniProt Q03181); assay: qHTS assay to identify small molecule agonists of the peroxisome proliferator-activated receptor delta (PPARd) signaling pathway (AID 743212; calls by dose curve)
How it was run: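 Read-out: beta-lactamase FRET fluorescence after 2 h room-temperature incubation with LiveBLAzer B/G substrate. Cells were HEK293H carrying a UAS-bla reporter for PPARd, treated at 37 C with DMSO-dissolved compounds.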

[11] = qHTS assay to identify small molecule antagonists of the peroxisome proliferator-activated receptor delta (PPARd) signaling pathway - cell viability counter screen (AID 743213); also: nearly all actives have a fitted effect of over 50% in size
How it was run: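 Agonist-stimulated (L165041, 300 nM final) HEK293H PPARd UAS-bla cells are exposed to compounds for 17 h at 37 C, and ATP-based luminescence (CellTiter-Glo) from the same wells reports cytotoxicity.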

[12] = target: Peroxisome proliferator-activated receptor delta (Homo sapiens) (UniProt Q03181); assay: qHTS assay to identify small molecule antagonists of the peroxisome proliferator-activated receptor delta (PPARd) signaling pathway (AID 743215; active = well fitted inhibition curve with a large enough effect in the signal ratio in the repeat runs, not every such curve was filed as active; the % refers to the signal ratio; also: series mostly up to about 62 µM)
How it was run: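 Screen format: qHTS, antagonist mode. HEK293H PPARd-bla cells received compound and 300 nM L165041 (final), 17 h, 37 C. Beta-lactamase detected via FRET substrate fluorescence, 2 h, room temperature.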

[13] = qHTS assay to identify small molecule agonists of the farnesoid-X-receptor (FXR) signaling pathway - cell viability counter screen (AID 743218); also: nearly all actives have a fitted effect of over 45% in size
How it was run: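 Same-well cytotoxicity check on FXR-UAS-bla HEK 293T cells: 5 h attachment, 16 h compound at 37 C, CellTiter-Glo luminescence read at room temperature after 30 min.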

[14] = qHTS assay to identify small molecule antagonists of the farnesoid-X-receptor (FXR) signaling pathway - cell viability counter screen (AID 743221; active = well fitted cell-killing curve with a large enough effect in the repeat runs, not every such curve was filed as active; also: nearly all actives have a fitted effect of over 50% in size)
How it was run: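 In GeneBLAzer FXR-UAS-bla HEK 293T cells stimulated with 50 uM chenodeoxycholic acid (final), compounds acted for 16 h at 37 C. Viability was assessed afterwards by CellTiter-Glo luminescence.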

[15] = target: Vitamin D3 receptor (Homo sapiens) (UniProt P11473); assay: qHTS assay to identify small molecule antagonists of the vitamin D receptor (VDR) signaling pathway (AID 743223; active = well fitted inhibition curve with a large enough effect in the signal ratio in the repeat runs, not every such curve was filed as active; the % refers to the signal ratio)
How it was run: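 Agonist 1alpha,25-dihydroxyvitamin D3 (3 nM in well) was added with each compound to VDR-bla cells preincubated 4 h. Cells stood 16 h at 37C, then FRET substrate 2 h at room temperature; fluorescence intensity recorded.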

[16] = qHTS assay to identify small molecule antagonists of the peroxisome proliferator-activated receptor gamma (PPARg) signaling pathway - cell viability counter screen (AID 743194); also: nearly all actives have a fitted effect of over 55% in size
How it was run: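 Cytotoxicity counter screen in PPARg-bla HEK293H cells, same wells as reporter assay. Compounds plus 50 nM rosiglitazone (final) for 17 h at 37 C, then viability read by CellTiter-Glo luminescence.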

[17] = target: Bile acid receptor (Homo sapiens) (UniProt Q96RI1); assay: qHTS assay to identify small molecule antagonists of the farnesoid-X-receptor (FXR) signaling pathway (AID 743217; active = well fitted inhibition curve with a large enough effect in the signal ratio in the repeat runs, not every such curve was filed as active; the % refers to the signal ratio)
How it was run: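 Quantitative HTS, beta-lactamase reporter format: FXR-UAS-bla HEK 293T cells co-treated 16 h at 37 °C with compounds and 50 uM final chenodeoxycholic acid, then read by B/G FRET fluorescence.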

[18] = target: Vitamin D3 receptor (Homo sapiens) (UniProt P11473); assay: qHTS assay to identify small molecule agonists of the vitamin D receptor (VDR) signaling pathway (AID 743222; calls by dose curve)
How it was run: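 Using LiveBLAzer B/G FRET detection, agonism was scored in VDR-bla cells exposed overnight (16 h, 37C) to DMSO-dissolved compounds; substrate incubation was 2 h at room temperature.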

[19] = target: Bile acid receptor (Homo sapiens) (UniProt Q96RI1); assay: qHTS assay to identify small molecule agonists of the farnesoid-X-receptor (FXR) signaling pathway (AID 743220; active = well fitted activation curve with a large enough effect in the signal ratio in the repeat runs, not every such curve was filed as active; the % refers to the signal ratio)
How it was run: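 FXR-UAS-bla HEK 293T cells carrying a UAS-driven beta-lactamase reporter were plated for 5 h at 37C/5% CO2, then exposed to DMSO-dissolved Tox21 10K compounds for 16 h at 37C. A LiveBLAzer B/G FRET substrate was loaded for 2 h at room temperature before fluorescence reading.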

Measured: Potency

Chain of Bile acid receptor (Homo sapiens) (Q96RI1 whole entry, looked up): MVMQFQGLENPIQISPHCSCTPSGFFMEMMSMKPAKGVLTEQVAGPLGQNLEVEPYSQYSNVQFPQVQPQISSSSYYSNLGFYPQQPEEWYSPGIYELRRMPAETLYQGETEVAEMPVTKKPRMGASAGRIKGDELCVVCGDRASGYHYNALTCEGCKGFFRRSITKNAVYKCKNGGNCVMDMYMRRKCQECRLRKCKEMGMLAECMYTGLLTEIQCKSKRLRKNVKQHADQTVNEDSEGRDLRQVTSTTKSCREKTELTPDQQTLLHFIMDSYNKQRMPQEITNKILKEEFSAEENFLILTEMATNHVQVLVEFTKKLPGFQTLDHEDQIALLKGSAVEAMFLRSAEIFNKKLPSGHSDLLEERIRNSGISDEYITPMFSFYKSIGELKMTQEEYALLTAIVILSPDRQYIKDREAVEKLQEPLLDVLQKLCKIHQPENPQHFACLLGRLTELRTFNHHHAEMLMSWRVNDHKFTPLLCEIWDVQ
Chain of Peroxisome proliferator-activated receptor gamma (Homo sapiens) (P37231 whole entry, looked up): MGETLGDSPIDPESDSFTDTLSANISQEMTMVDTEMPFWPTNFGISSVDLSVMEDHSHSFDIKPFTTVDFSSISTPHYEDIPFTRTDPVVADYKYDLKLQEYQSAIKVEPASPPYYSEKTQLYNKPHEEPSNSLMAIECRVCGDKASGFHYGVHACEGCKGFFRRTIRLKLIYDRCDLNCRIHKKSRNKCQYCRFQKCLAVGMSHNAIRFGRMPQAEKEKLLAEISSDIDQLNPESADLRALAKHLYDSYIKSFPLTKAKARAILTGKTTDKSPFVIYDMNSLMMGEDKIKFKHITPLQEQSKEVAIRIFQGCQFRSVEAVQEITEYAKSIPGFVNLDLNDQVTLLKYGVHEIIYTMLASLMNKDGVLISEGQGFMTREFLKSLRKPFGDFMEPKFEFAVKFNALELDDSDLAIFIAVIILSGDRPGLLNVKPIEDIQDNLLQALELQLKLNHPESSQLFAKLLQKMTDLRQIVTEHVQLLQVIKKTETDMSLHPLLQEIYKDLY
Chain of Vitamin D3 receptor (Homo sapiens) (P11473 whole entry, looked up): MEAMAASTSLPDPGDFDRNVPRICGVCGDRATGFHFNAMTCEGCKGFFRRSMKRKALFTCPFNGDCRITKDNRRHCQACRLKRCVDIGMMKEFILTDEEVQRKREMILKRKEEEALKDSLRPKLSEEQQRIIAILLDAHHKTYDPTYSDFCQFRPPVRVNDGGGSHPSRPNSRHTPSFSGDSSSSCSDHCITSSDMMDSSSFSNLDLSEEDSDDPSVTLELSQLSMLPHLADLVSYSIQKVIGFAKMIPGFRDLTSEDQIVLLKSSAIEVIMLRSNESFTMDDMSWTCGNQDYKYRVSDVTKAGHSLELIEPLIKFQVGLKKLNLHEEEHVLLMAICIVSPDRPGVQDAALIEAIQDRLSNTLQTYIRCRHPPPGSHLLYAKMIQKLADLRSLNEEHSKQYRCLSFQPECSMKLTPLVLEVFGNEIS
Chain of Peroxisome proliferator-activated receptor delta (Homo sapiens) (Q03181 whole entry, looked up): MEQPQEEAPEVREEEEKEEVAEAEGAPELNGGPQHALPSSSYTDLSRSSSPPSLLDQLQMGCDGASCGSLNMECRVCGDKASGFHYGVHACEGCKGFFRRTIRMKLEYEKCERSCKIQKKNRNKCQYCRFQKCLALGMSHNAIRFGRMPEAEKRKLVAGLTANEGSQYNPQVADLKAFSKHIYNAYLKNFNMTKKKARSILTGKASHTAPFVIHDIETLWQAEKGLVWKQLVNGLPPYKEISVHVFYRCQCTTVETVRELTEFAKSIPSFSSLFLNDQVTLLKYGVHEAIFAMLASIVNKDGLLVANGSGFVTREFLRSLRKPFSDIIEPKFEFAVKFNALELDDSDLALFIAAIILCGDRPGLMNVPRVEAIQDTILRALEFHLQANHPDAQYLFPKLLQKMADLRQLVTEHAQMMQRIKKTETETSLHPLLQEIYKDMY

CC(C)=CC(=O)O
inactive: [1] | [2] | [3] | [4] | [5] | [6] | [7] | [8] | [9] | [10] | [11] | [12] | [13] | [14] | [15]

C=CCn1c(=O)n([C@@H]2O[C@H](CO)[C@@H](O)[C@H]2O)c2nc(N)[nH]c(=O)c21
inactive: [1] | [2] | [3] | [16] | [5] | [6] | [9] | [11] | [17] | [13] | [14]

Cc1ccc(Nc2ccc(O)c3c2C(=O)c2ccccc2C3=O)cc1
inactive: [1] | [2] | [3] | [16] | [6] | [7] | [8] | [9] | [10] | [11] | [12] | [13] | [14] | [18] | [15]

N#CCc1ccccc1[N+](=O)[O-]
inactive: [1] | [2] | [4] | [5] | [6] | [8] | [9] | [10] | [11] | [12] | [13] | [19] | [14] | [18] | [15]

Oc1ccc2c(c1)OC[C@@H](N1CCC(O)(c3ccc(F)cc3)CC1)[C@H]2O
inactive: [1] | [2] | [4] | [16] | [6] | [7] | [8] | [9] | [10] | [12] | [13] | [18]

CCCC(=O)O[C@]1(C(=O)CCl)[C@@H](C)C[C@H]2[C@@H]3CCC4=CC(=O)C=C[C@]4(C)[C@@]3(F)C(=O)C[C@@]21C
inactive: [1] | [2] | [3] | [16] | [6] | [8] | [9] | [10] | [11] | [12] | [17] | [13] | [18]

NC(=O)Nc1nc2ccccc2[nH]1
inactive: [1] | [2] | [3] | [16] | [6] | [7] | [9] | [11] | [12] | [17] | [13] | [14] | [18]

CCc1cc(S(=O)(=O)O)c2cc(C(C)C)cccc1-2
inactive: [1] | [2] | [3] | [4] | [16] | [6] | [8] | [9] | [10] | [11] | [12] | [13] | [14] | [15]

C=C(C)C(=O)OCCC(C)OC(=O)C(=C)C (configuration not stated)
inactive: [1] | [2] | [3] | [16] | [5] | [6] | [8] | [9] | [10] | [11] | [12] | [14] | [18] | [15]

COCCOC(=O)CC#N
inactive: [1] | [2] | [3] | [16] | [5] | [6] | [9] | [10] | [11] | [12] | [13] | [14] | [18]

COCc1ccc(COC)cc1
inactive: [1] | [2] | [16] | [5] | [6] | [8] | [9] | [11] | [12] | [17] | [13] | [19] | [15]

CCCC(C)C(=O)O (configuration not stated)
inactive: [1] | [2] | [3] | [4] | [5] | [6] | [8] | [9] | [10] | [13] | [19] | [18] | [15]

CC(C)(O)c1ccccc1
inactive: [1] | [2] | [3] | [16] | [5] | [6] | [7] | [8] | [9] | [10] | [11] | [12] | [13] | [14] | [18] | [15]

O=C(O)c1cccc(C(=O)O)n1
inactive: [1] | [3] | [4] | [16] | [6] | [8] | [9] | [10] | [11] | [12] | [17] | [19] | [18]

C=CCOCC(O)CS(=O)(=O)O (configuration not stated)
inactive: [1] | [2] | [3] | [16] | [5] | [6] | [9] | [11] | [12] | [14] | [18]

C=CC(=O)OCCCCCC
inactive: [1] | [2] | [16] | [5] | [6] | [7] | [9] | [10] | [11] | [13] | [14]

CCO[Si](C)(OCC)OCC
inactive: [1] | [2] | [16] | [5] | [6] | [7] | [8] | [9] | [12] | [14] | [18] | [15]

NC1CCN(c2cccc(Cl)n2)CC1
inactive: [1] | [2] | [3] | [4] | [5] | [6] | [7] | [8] | [9] | [10] | [11] | [17] | [13] | [14] | [18] | [15]

Cn1ccc2cc3c(cc21)CCN3C(=O)Nc1cccnc1
inactive: [1] | [2] | [3] | [16] | [5] | [6] | [7] | [9] | [10] | [11] | [12] | [19] | [15]

Cc1ccc(N)cc1[N+](=O)[O-]
inactive: [1] | [2] | [4] | [16] | [5] | [6] | [8] | [9] | [10] | [11] | [12] | [13] | [14] | [18]
